Calls of active or inactive are those of the source. The rule behind the calls is not given here.
assay: Brca1-Bard1 BiLC signal decrease – luminescence, single concentration, counter-screen for Mdm2/MdmX interaction inhibitor project, confirmation (AID 504668); conditions: Brca1/Bard1 bimolecular luciferase complementation counterscreen, at 8 µM, active compounds read high

Question: Which inhibition does the source give for `O=C(Nc1nc(-c2ccccc2)cs1)c1ccccc1NS(=O)(=O)c1ccc(F)cc1` here?
Answer: 25.5% (active)

Question: With `ClC(Cl)(Cl)c1nc2ccccc2n2nncc12` as the compound, how does the inhibition read?
Answer: 31.8% (active)

Question: Which inhibition does the source give for `COc1ccc(C(NC(C)=O)c2cc(Cl)c3cccnc3c2O)cc1` (centres undefined) here?
Answer: 29.3% (active)

Question: With `O=C(Nc1nc(-c2ccccn2)cs1)c1ccc(F)c(S(=O)(=O)N2CCOCC2)c1` as the compound, how does the inhibition read?
Answer: 25.6% (active)

Question: For `COc1cc(Br)cc(/C=N/NC(=O)Cc2ccc(C(F)(F)F)cc2[N+](=O)[O-])c1O`, which inhibition is on record?
Answer: 32.8% (active)

Question: Which inhibition does the source give for `Cc1[nH]c(N=Nc2ccccc2)nc1N=Nc1ccccc1` here?
Answer: 24.1% (active)

Question: For `Cc1ccc(-n2nc(C)c(NC(=O)CCl)c2C)cc1C`, which inhibition is on record?
Answer: 34% (active)

Question: With `CCN(CC)CCCNC(=O)c1ccc2c(Cl)c3c(nc2c1)CCCC3` as the compound, how does the inhibition read?
Answer: 30.8% (active)

Question: With `Cc1ccc(N=c2c([N+](=O)[O-])nn(-c3ccc4c(c3)OCCO4)n2O)cc1F` as the compound, how does the inhibition read?
Answer: 23.7% (active)

Question: For `O=S(=O)(c1ccc(Cl)cc1)N1CCN(Cc2ccc(O)c3ncccc23)CC1`, which inhibition is on record?
Answer: 25% (active)

Question: Which inhibition does the source give for `COc1ccc(N=Nc2ccc(O)c3ncccc23)cc1` here?
Answer: 31.7% (active)

Question: For `Oc1c(CN2CCN(c3ccccn3)CC2)cc(Cl)c2cccnc12`, which inhibition is on record?
Answer: 28% (active)

Question: With `CCOC(=O)C1=C(C)n2c(s/c(=C/c3cccc([N+](=O)[O-])c3)c2=O)=NC1c1ccc(O)c(OC)c1` (centres undefined) as the compound, how does the inhibition read?
Answer: 26.4% (active)

Question: With `CC(=O)/C(C#N)=C1\NC(=O)C(Cc2ccc(C)c(Cl)c2)S1` (centres undefined) as the compound, how does the inhibition read?
Answer: 31.8% (active)

Question: For `Cc1ccc(NC(=O)c2ccccc2NS(=O)(=O)c2ccc(F)cc2)cc1S(=O)(=O)N1CCCCC1`, which inhibition is on record?
Answer: 28.2% (active)

Question: With `COC1(OC)C(/C=C/c2ccc(C)cc2)C(C#N)(C#N)C1(OC)OC` (centres undefined) as the compound, how does the inhibition read?
Answer: 35.3% (active)

Question: For `O=C(CCS(=O)(=O)c1ccc(F)cc1)Nc1nc(-c2ccncc2)cs1`, which inhibition is on record?
Answer: 34.2% (active)

Question: With `CC[C@@]1(C(=O)OC)N[C@H](CN(C)C(=O)Nc2ccc(C(F)(F)F)cc2)[C@@H]2C(=O)N(Cc3ccccc3)C(=O)[C@@H]21` as the compound, how does the inhibition read?
Answer: 32.2% (active)

Question: With `COc1ccc(C(C)=O)cc1CSc1nnc(-c2ccc(Cl)cc2)n1-c1ccccc1` as the compound, how does the inhibition read?
Answer: 25.6% (active)

Question: For `CC(C)(C)c1ccc(OCC(=O)N/N=C/c2cc(Br)ccc2OC(=O)c2ccco2)cc1`, which inhibition is on record?
Answer: 27% (active)

Question: For `CCN1CCN(CCCNC(=O)c2ccc(/C=C3/Sc4ccccc4N(Cc4ccccc4F)C3=O)cc2)CC1`, which inhibition is on record?
Answer: 24.1% (active)

Question: For `O=C(COc1ccc([N+](=O)[O-])cc1)Nc1nc(-c2ccccn2)cs1`, which inhibition is on record?
Answer: 35.6% (active)

Question: Which inhibition does the source give for `COc1cc([N+](=O)[O-])cc(/C=N/NC(=O)c2ccc(NC(=O)c3ccc(C)cc3)cc2)c1O` here?
Answer: 33.2% (active)

Question: With `Oc1ccccc1CNc1ccc(Br)cn1` as the compound, how does the inhibition read?
Answer: 28.8% (active)

Question: Which inhibition does the source give for `O=C(CCCN1C(=O)/C(=C\c2ccco2)SC1=S)Nc1cccc2ccccc12` here?
Answer: 28.5% (active)

Question: Which inhibition does the source give for `Oc1c(C(c2ccccn2)N2CCC(Cc3ccccc3)CC2)cc(Cl)c2cccnc12` (centres undefined) here?
Answer: 33.2% (active)

Question: For `CCCCCCCCn1c2c(c(=N)c3ccccc31)CCC2`, which inhibition is on record?
Answer: 27.2% (active)

Question: With `O=c1c2ccccc2nc(N/N=C/c2c(O)ccc3ccccc23)n1O` as the compound, how does the inhibition read?
Answer: 35.9% (active)

Question: For `O=C(COc1ccc(F)cc1Cl)Nc1nc(-c2ccccn2)cs1`, which inhibition is on record?
Answer: 33.8% (active)

Question: With `c1ccc(-[n+]2nc(Nc3cccc4ccccc34)sc2-c2c3ccccc3cc3ccccc23)cc1` as the compound, how does the inhibition read?
Answer: 23.6% (active)

Question: Which inhibition does the source give for `O=C(Nc1ccc(Br)c(C(F)(F)F)c1)c1ccc(C(F)(F)F)cc1` here?
Answer: 28.7% (active)

Question: With `CC(C)C(=O)N1CCN(c2ccc(NC(=O)c3ccc([N+](=O)[O-])o3)cc2)CC1` as the compound, how does the inhibition read?
Answer: 23.4% (active)

Question: For `N=c1n(CCO)c2ccccc2n1CCOc1ccc(Cl)cc1Cl`, which inhibition is on record?
Answer: 25.4% (active)

Question: With `Cc1c(C(=O)Nc2cccc(Cl)c2)oc2ccc(S(=O)(=O)N3CCC4(CC3)OCCO4)cc12` as the compound, how does the inhibition read?
Answer: 32.3% (active)

Question: Which inhibition does the source give for `Cc1cc(C)cc(OCc2nc3ncc(Br)cc3[nH]2)c1` here?
Answer: 30.8% (active)

Question: For `COc1ccc(CCNC(=O)c2cc3c(=O)n4ccccc4nc3n(Cc3ccco3)c2=N)cc1OC`, which inhibition is on record?
Answer: 26.2% (active)

Question: For `FC(F)(F)c1cccc(NC(=S)N(CCCN2CCCC2)Cc2cccn2Cc2ccc(Cl)cc2)c1`, which inhibition is on record?
Answer: 30.3% (active)

Question: With `Cc1cc(Nc2cccc([N+](=O)[O-])c2)n2c(nc3ccccc32)c1C#N` as the compound, how does the inhibition read?
Answer: 30.7% (active)

Question: Which inhibition does the source give for `CC(=O)NC(c1ccc(C)cc1)c1cc([N+](=O)[O-])c2cccnc2c1O` (centres undefined) here?
Answer: 25% (active)

— PubChem BioAssay
